We go through seven compounds from PubChem BioAssay (NCATS).

Experiment [1] is described as follows: Cell Viability - BJ (AID 421; calls by dose curve;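 also: potency is read from the fitted curve at half-maximal effect; cells exposed to compound for 40 hours at 37 °C before readout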). Particulars: BJ fibroblast viability, qHTS. The procedure, abridged: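 Cytotoxicity in human BJ foreskin fibroblasts is scored as loss of cellular ATP after a 40-hour exposure, measured by luciferase luminescence. Controls are DMSO and 100 uM tamoxifen.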
(Quantitative high-throughput screening tests each substance at several concentrations.)

Experiment [2] in a line: Cellular Toxicity (caspase-3) Jurkat (AID 655).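 Also: cells exposed to compound for 16 h at 37 °C before reading.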 Particulars: Jurkat caspase-3 activation, luminescence, DMSO = 0%, tamoxifen = 100%; at 92.2 µM (top of the series). The essentials: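 qHTS in human Jurkat T-cell leukemia line: 16 hr compound treatment at 37 °C, caspase-3/7 activity measured by Caspase-Glo luminescence. AC50 derived from Hill equation.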
A short description of experiment [3]: Cellular Toxicity (caspase-3) SK-N-SH (AID 661). Particulars: SK-N-SH caspase-3 activation, qHTS, DMSO as zero, staurosporine as full; series mostly up to 91.7 µM. The essentials:
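Human SK-N-SH neuroblastoma cells, 1500/well, were exposed to compounds for 16 hours at 37 °C. Caspase-Glo 3/7 luminescence was normalized to DMSO (basal) and 10 uM staurosporine (100%), and AC50 came from a Hill fit.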

The nature of experiment [4]: Cellular Toxicity (caspase-3) Hek293 (AID 664).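 Also: cells exposed to compound for 16 h at 37 °C before readout.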 Particulars: HEK293 caspase-3 activation, DMSO = 0%, 100 µM tamoxifen = 100%; series mostly up to 92.2 µM. The procedure, abridged: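 HEK293 cells in complete medium treated 16 h at 37 °C, then Caspase-Glo 3/7 luminescence read after 20 min at room temperature. Normalized to DMSO and 100 uM tamoxifen; AC50 from Hill fit of concentration-response.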

Experiment [5] can be described thus: Cellular Toxicity (caspase-3) N2a (AID 665).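 Also: compound exposure lasted 16 h at 37 °C before readout.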 Particulars: N2a cells, luminescence, normalized: DMSO 0%, 10 µM staurosporine 100%; at 92.2 µM (top of the series). The essentials:
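Mouse N2a neuroblastoma cells, 1500 per well, treated 16 h at 37 °C in complete medium; caspase-3/7 activity by Caspase-Glo luminescence after 1 h. Normalized to DMSO and 10 uM staurosporine; AC50 from Hill fits.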

Experiment [6] can be described thus: Cellular Toxicity (caspase-3) Renal Proximal Tubule (AID 667).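 Also: cells exposed to compound for 16 hours at 37 °C before detection.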 Particulars: renal proximal tubule cells; at 91.7 µM (top of the series), primary cells freshly taken from rat, solvent-only wells 0%, staurosporine 100% unless noted. The procedure, abridged:
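Caspase-Glo 3/7 read-out, rat primary kidney proximal tubule cells. Compound exposure 16 h, 37 °C; detection after 1 h at RT. Activity scaled to DMSO and 10 uM staurosporine.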

Experiment [7] in a line: MultiTox-Fluor Cytotoxicity Assay - LYMP1-001 - Dead Cells (AID 946).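 Also: 0% = DMSO and 100% = tetraoctylammonium bromide.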 Particulars: LYMP1-001 lymphoblastoid cells, dead-cell protease fluorescence; series mostly up to 92.2 µM. The procedure, abridged:
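Seed 2500 LYMP1-001 cells/well, incubate 5 hr at 37 C; add compound, 16 hr at 37 C; add MultiTox-Fluor reagent, 60 min RT; read dead-cell fluorescence Ex/Em=485/520. Normalize to DMSO and 15 uM tetraoctylammonium bromide.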

Experiment [8] can be described thus: Cell Viability - LYMP2-019 (AID 973).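 Also: cells exposed to compound for 24 h at 37 °C; 0% = DMSO alone and full effect = 92 µM tetraoctylammonium bromide; nearly all actives have a fitted effect of over 55% in size.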 Particulars: LYMP2-019 lymphoblastoid cell line viability; series mostly up to 92.2 µM. The procedure, abridged:
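Human lymphoblastoid LYMP2-019 cells (2500/well) preincubated 5 h at 37 C, then treated 24 h at 37 C in complete medium. Viability by CellTiter-Glo ATP luminescence after 30 min at room temperature; AC50 from Hill fits.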

Experiment [9] is described as follows: Cell Viability - LYMP2-021 (AID 974).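 Also: compound exposure lasts 24 hours at 37 °C; % is scaled to controls: 0 for no effect and ±100 for the full control effect; nearly all actives have a fitted effect of over 55% in size.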 Particulars: LYMP2-021 lymphoblastoid cells viability; series mostly up to 92.2 µM. The procedure, abridged: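 Human lymphoblastoid LYMP2-021 cells, 2500/well in complete medium, treated 24 hours at 37 C. Intracellular ATP by CellTiter-Glo luminescence (30 min, RT); AC50 from Hill fits of concentration-response.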
Experiment [10] addresses Bile acid receptor (Homo sapiens) (UniProt Q96RI1). The experiment can be described thus: qHTS assay for small molecule antagonists of farnesoid X receptor signaling (AID 588526; calls by dose curve; also: % is scaled to controls: 0 for no effect and ±100 for the full control effect). Particulars: HEK293T FXR-UAS-bla, beta-lactamase ratio, antagonist mode; series mostly up to 76.7 µM. The procedure, abridged: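 Concentration-response titrations were fitted to the Hill equation for half-maximal inhibition and maximal response, with data normalised to 50 uM chenodeoxycholic acid and DMSO control wells. Cells: FXR-UAS-bla HEK293T, dialyzed FBS.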

Experiment [11] has as its target Vitamin D3 receptor (Homo sapiens) (UniProt P11473). The experiment can be described thus: qHTS assay for small molecule antagonists of vitamin D receptor signaling (AID 588541; calls by dose curve;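 also: receptor activated by calcitriol during compound treatment; % is scaled to controls: 0 for no effect and ±100 for the full control effect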). Particulars: HEK293T VDR-UAS-bla, beta-lactamase ratio, antagonist mode; series mostly up to 76.7 µM. The essentials: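 VDR-UAS-bla HEK293T cells (2000/well, 2% charcoal-stripped FBS) were treated with titrated compounds plus 1-alpha,25-dihydroxyvitamin D3 (50 nM or 3 nM final) for 16 h at 37 C. CCF4 beta-lactamase fluorescence was read; Hill fits gave IC50.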

For experiment [12] the target is unchanged. The experiment in a line: qHTS assay for small molecule agonists of vitamin D receptor signaling (AID 588543; calls by dose curve;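 also: 0% = DMSO basal and 100% = reference agonist control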). Particulars: HEK293T VDR-UAS-bla, beta-lactamase ratio, 16 h; series mostly up to 76.8 µM. The essentials:
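Measured: β-lactamase reporter activity (CCF4, 405 nm excitation, 460/530 nm emission) in HEK293T VDR-UAS-bla cells after 16 h compound exposure at 37 °C. Normalization against 50 nM 1α,25-dihydroxyvitamin D3 and DMSO; Hill-fit EC50.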

Experiment [13] can be described thus: qHTS assay for small molecule agonists of the antioxidant response element (ARE) signaling pathway (AID 651741; active = well fitted activation curve with a large enough effect in the signal ratio; the % refers to the signal ratio; also: % of control where 0% means no effect). Particulars: HepG2 ARE-bla reporter, beta-lactamase FRET ratio, 16 h; series mostly up to 96 µM. The procedure, abridged: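 Compounds in DMSO are pinned onto HepG2 ARE-bla cells (2,000/well) that were preincubated 5 h; plates stay 16 h at 37 C, then beta-lactamase activity is detected with LiveBLAzer B/G substrate by fluorescence.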

Experiment [14] can be described thus: Cell Viability - SK-N-SH (AID 435; calls by dose curve;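 also: potency is read from the fitted curve at half-maximal effect; compound exposure lasted 40 h at 37 °C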). Particulars: SK-N-SH neuroblastoma cell viability qHTS. The essentials: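 Human neuroblastoma line, 40 h exposure at 37 °C, ATP quantified via luciferase luminescence; DMSO and 100 uM tamoxifen define 0 and 100% inhibition for AC50 fitting.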
Experiment [15] is described as follows: Cellular Toxicity (caspase-3) BJ (AID 658). Particulars: BJ fibroblasts, luminescence, normalized: DMSO 0%, staurosporine 100%; series mostly up to 91.7 µM. The essentials:
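Luminescent aminoluciferin-substrate cleavage reports caspase 3/7 activity in normal human BJ fibroblasts after 16 hr compound exposure at 37 °C. Normalized to DMSO (basal) and 10 uM staurosporine (100%); AC50 from Hill fit of concentration-response.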

Experiment [16] in a line: qHTS assay for small molecule antagonists of peroxisome proliferator-activated receptor delta signaling (AID 588535; active = well fitted inhibition curve with a large enough effect in the signal ratio, with a control signal flat, not every such curve was filed as active; the % refers to the signal ratio;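 as to max response: cells co-treated with a PPAR-delta agonist as stimulator during compound exposure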). Particulars: HEK293T PPARd-UAS-bla, beta-lactamase FRET ratio, 18 h; 460 nm channel. The procedure, abridged: (§1)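 Reporter: UAS-bla under PPAR-delta response element, HEK293T host. Medium: 2% charcoal/dextran FBS. Dosing: titration, 18 hrs, 37 C. Detection: CCF4, 2 hrs RT, 405 ex/460 and 530 em.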

For experiment [17], the target named is Peroxisome proliferator-activated receptor delta (Homo sapiens) (UniProt Q03181). The experiment is described as above. Particulars: HEK293T PPARd-UAS-bla, beta-lactamase FRET ratio, 18 h; series mostly up to 76.7 µM. The essentials: as §1
Sequence of Peroxisome proliferator-activated receptor delta (Homo sapiens) (Q03181 whole entry, looked up): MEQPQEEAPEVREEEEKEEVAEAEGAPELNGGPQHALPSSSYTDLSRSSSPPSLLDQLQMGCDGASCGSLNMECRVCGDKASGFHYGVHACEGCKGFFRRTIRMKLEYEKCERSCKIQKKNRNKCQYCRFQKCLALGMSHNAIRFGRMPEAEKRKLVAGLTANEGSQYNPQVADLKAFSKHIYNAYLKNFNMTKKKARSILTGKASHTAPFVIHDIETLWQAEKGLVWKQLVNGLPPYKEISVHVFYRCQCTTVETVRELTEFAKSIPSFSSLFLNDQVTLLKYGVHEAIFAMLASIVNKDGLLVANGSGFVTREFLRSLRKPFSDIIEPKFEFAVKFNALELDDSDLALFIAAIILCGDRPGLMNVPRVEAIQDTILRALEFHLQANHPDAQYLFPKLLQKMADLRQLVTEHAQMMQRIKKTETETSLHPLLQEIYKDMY
The target in experiment [18] is Peroxisome proliferator-activated receptor gamma (Homo sapiens) (UniProt P37231). The experiment can be described thus: qHTS assay for small molecule antagonists of peroxisome proliferator-activated receptor gamma signaling (AID 588537; active = well fitted inhibition curve with a large enough effect in the signal ratio, with a control signal flat, not every such curve was filed as active; the % refers to the signal ratio;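 also: reporter cells co-stimulated with 50 nM rosiglitazone agonist during compound treatment; % of control where 0% means no effect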). Particulars: HEK293 PPARg-UAS-bla, beta-lactamase ratio, antagonist mode; series mostly up to 76.8 µM. The procedure, abridged:
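We seeded GeneBLAzer HEK293 reporter cells at 3000 per well, allowed 6-6.5 h attachment at 37 C, then co-treated with test compound titrations and 50 nM rosiglitazone overnight (16 h). Inhibition was quantified from 460/530 nm emission ratios.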

Experiment [19] is described as follows: Cellular Toxicity (caspase-3) H-4-II-E (AID 663).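 Also: cells exposed to compound for 16 hr before readout.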 Particulars: H-4-II-E rat hepatoma, scaled: DMSO 0%, 100 µM tamoxifen 100%; series mostly up to 92.2 µM. The procedure, abridged: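 Luminescence from caspase-cleaved aminoluciferin substrate, read 20 min after reagent addition, reports caspase 3/7 activation in rat H-4-II-E cells after 16 hr compound exposure. Normalized to DMSO (basal) and 100 uM tamoxifen (100%); AC50 from Hill fits.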

A short description of experiment [20]: Cell Viability - NIH 3T3 (AID 541).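 Also: plate controls were DMSO alone for no effect and tamoxifen positive control for full effect; nearly all actives have a fitted effect of over 25% in size.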 Particulars: NIH 3T3 cell viability, qHTS; activity change, negative = cytotoxicity: at 92.2 µM (top of the series). The procedure, abridged: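 Mouse NIH 3T3 fibroblasts, 1000 cells/well, rested 5 hr at 37 °C, then exposed to compound for 40 hr at 37 °C in complete medium. Viability read as intracellular ATP by CellTiter-Glo luminescence; AC50 from Hill-equation fits of concentration-response data.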

“And” between values parts separate entries of the source, which are not always exact repeats. Identical values can stand only once. Inconclusive results are not listed. The source made the active and inactive calls. Unless noted, calls follow the shape of the dose curve; as a rule, active = well fitted curve in the direction sought with a large enough effect; inconclusive = small, poorly fitted or top-dose-only effect, or another doubt; inactive = no such curve, though single readings can be large; an effect the other way counts as inactive or inconclusive.

Sequence of Vitamin D3 receptor (Homo sapiens) (P11473 whole entry, looked up): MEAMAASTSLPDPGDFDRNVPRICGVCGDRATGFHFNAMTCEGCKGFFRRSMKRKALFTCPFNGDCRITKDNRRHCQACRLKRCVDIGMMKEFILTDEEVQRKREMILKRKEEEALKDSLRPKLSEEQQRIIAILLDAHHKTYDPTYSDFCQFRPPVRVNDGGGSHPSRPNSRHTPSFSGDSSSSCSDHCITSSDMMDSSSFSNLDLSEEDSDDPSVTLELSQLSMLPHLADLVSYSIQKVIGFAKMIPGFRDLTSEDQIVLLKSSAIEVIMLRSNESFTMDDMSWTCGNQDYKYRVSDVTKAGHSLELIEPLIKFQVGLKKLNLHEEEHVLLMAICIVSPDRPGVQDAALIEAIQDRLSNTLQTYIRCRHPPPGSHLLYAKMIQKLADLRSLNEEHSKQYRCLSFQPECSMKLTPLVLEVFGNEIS
Sequence of Peroxisome proliferator-activated receptor gamma (Homo sapiens) (P37231 whole entry, looked up): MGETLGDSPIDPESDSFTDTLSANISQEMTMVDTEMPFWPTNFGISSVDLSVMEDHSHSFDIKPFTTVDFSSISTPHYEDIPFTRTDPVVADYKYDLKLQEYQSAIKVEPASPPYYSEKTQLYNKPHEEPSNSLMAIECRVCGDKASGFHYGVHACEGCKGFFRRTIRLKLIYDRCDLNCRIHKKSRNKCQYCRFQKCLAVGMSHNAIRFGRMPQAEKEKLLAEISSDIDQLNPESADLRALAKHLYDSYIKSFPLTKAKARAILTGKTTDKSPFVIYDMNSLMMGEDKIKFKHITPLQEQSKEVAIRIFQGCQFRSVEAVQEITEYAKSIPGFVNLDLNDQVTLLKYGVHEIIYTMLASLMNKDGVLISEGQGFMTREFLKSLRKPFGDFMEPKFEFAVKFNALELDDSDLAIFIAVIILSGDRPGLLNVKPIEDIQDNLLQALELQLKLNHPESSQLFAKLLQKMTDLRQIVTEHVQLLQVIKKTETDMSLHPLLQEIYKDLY
Sequence of Bile acid receptor (Homo sapiens) (Q96RI1 whole entry, looked up): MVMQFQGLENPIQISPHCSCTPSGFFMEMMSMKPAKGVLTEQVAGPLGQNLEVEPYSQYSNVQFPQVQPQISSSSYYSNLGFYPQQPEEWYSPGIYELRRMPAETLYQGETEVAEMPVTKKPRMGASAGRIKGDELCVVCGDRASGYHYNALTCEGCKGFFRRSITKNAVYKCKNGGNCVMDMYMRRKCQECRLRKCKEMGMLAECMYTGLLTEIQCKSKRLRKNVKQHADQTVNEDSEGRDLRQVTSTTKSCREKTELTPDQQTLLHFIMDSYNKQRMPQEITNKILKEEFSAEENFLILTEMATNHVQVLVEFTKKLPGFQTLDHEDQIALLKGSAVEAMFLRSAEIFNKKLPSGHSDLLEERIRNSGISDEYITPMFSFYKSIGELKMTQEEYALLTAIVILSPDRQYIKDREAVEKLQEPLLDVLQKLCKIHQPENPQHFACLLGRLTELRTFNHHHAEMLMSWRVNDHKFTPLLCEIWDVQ

With `C=CCOC(C)=O`, in experiment [1], the Potency is > 92 µM (inactive). In addition, the caspase-3 activation in experiment [2] was 0.277% (inactive); in experiment [5], -3.6% (inactive); in experiment [6], -7.63% (inactive). In addition, the compound was classed as inactive in experiment [3], in [4], in experiment [10], in [11] and in [12]. The Potency result in [7], in experiment [8], in [9] and in experiment [13] was “inactive” in each case.
Regarding `Brc1ccccc1`, the Potency in experiment [14] is > 92 µM (inactive). Besides, the caspase-3 activation in [2] is -1.45% (inactive); in experiment [5] it was 0.903% (inactive). Moreover, the outcome in experiment [15], in [11] and in experiment [12] was inactive. The Potency result in experiment [8], in [17] and in experiment [18] was “inactive” each time. The max response in experiment [16] was found to be 10.8%.
For `C=C(C)C(=O)OCC1CO1` (stereo not drawn), the Potency in experiment [1] is > 92 µM (inactive). Besides, the compound was classed as inactive in [15], in experiment [3], in [19], in experiment [4], in [10] and in experiment [11]. In addition, the result in experiment [12] was inactive. Besides, the caspase-3 activation was -4.34% (inactive) in experiment [5] and -4.2% (inactive) in experiment [6]. For the same compound, the Potency entry in [8], in [17] and in experiment [18] was “inactive” throughout. Also, the max response in experiment [16] is -13.4%.
On to `CN=C=S`, for which the Potency in [1] and in experiment [14] was > 92 µM (inactive) each time. Moreover, the results for the caspase-3 activation in experiment [2] and in experiment [6] were -1.9% (inactive) and -3.52% (inactive), respectively. The outcome in experiment [19], in experiment [10], in experiment [11] and in experiment [12] was inactive. In addition, the Potency entry in [7], in experiment [8], in experiment [9], in [17], in experiment [18] and in experiment [13] was “inactive” throughout. In addition, the max response in experiment [16] was determined as 11.4%.
With `OCC1CO1` (stereo not drawn), the Potency in experiment [14] was > 92 µM (inactive). Moreover, in experiment [20], the activity change, negative = cytotoxicity was -5.54% (inactive). Besides, the caspase-3 activation in experiment [2] is 0.767% (inactive); in experiment [5], -2.46% (inactive); in experiment [6], 0.454% (inactive). In addition, the result in [15], in [3], in experiment [19], in [10], in experiment [11] and in [12] was inactive. Further, the Potency entry in [7], in experiment [9], in experiment [17], in [18] and in experiment [13] was “inactive” each time. Further, in experiment [16], the max response is -3.17% and 28.4%.
For `C=C(Cl)Cl`, in experiment [1], the Potency was > 92 µM (inactive). Moreover, in experiment [20], the activity change, negative = cytotoxicity was 0.633% (inactive). Besides, the caspase-3 activation in [2] is 0.59% (inactive). For the same compound, the call in experiment [15], in experiment [19] and in [4] was inactive. The Potency entry in experiment [7], in [17], in experiment [18] and in experiment [13] was “inactive” throughout. Besides, the max response in experiment [16] is -8.55%.
For `O=C(Cl)/C=C/C(=O)Cl`, in experiment [14], the Potency was > 92 µM (inactive). In experiment [20], the activity change, negative = cytotoxicity is 9.76% (inactive). Also, the figures for the caspase-3 activation in [2] and in experiment [6] were 0.334% (inactive) and -3.63% (inactive), respectively. In addition, the outcome in experiment [15], in experiment [3], in experiment [4], in experiment [10], in [11] and in [12] was inactive. Further, the Potency entry in experiment [7], in experiment [18] and in [13] was “inactive” throughout.
